Reference: PubChem BioAssay (EPA / NIEHS)
“And” between values parts separate entries of the source, which are not always exact repeats. Equal entries are not always repeated. A structure can be active in one record and inactive in another. The source made the active and inactive calls. How the source made its calls: active means hit-call score of the fitted dose curve at least 0.9, where 1 is the maximum; inactive means score below 0.9.

Assay: CCTE_Shafer_MEA_dev_per_burst_spike_percent: CCTE's Neural Network Formation Assay for Percent of Spikes in a Burst, Shafer Lab (AID 2284032)
Method: CCTE_Shafer_MEA_dev assay is conducted using Axion Biosystems 48 well microelectrode array (MEA) plates and Maestro recording system. Each well of the MEA plate contains a grid of 16 microelectrodes embedded in the culture surface. Electrically active cells, such as neurons, can be cultured over the electrodes, and electrical activity in these cells can be recorded extracellularly. The spontaneous firing of neurons is captured from each electrode on a microsecond timescale providing both temporally and spatially precise data. […] The CCTE_Shafer_MEA_dev assay uses primary cultures of rat cortical neurons. Recordings are made on days post-plating 5, 7, 9 and 12. As these cultures mature over time, neural networks develop functional activity and form cohesive networks in which electrical activity can be highly coordinated. CCTE_Shafer_MEA_dev_per_burst_spike_percent is 1 of 19 assay components of the CCTE_Shafer_MEA_dev assay. It measures the percentage of spikes (action potential firings) in a single-electrode burst (temporally-clustered group of spikes) as the total number spikes in bursts divided by the total number of spikes during a recording in a microelectrode array (MEA) using Axion Biosystems Maestro 768 channel amplifier with the AxIS adaptive spike detector. The percent of spikes in bursts is averaged across the actively bursting electrodes to report a well-mean value. To collapse across multiple recordings made on days post-plating 5, 7, 9 and 12, the trapezoidal area-under-the-curve of the component is calculated.Data from the assay component CCTE_Shafer_MEA_dev_per_burst_spike_percent was analyzed into 1 assay endpoint. This assay endpoint, CCTE_Shafer_MEA_dev_per_burst_spike_percent, was analyzed in the negative analysis fitting direction relative to DMSO as the negative control and baseline of activity. Using a type of functional reporter, gain or loss-of-signal activity can be used to understand electrical activity.
On the day prior to culture, each well was coated thoroughly with 150 uL of 0.05% polyethyleneimine (PEI, Sigma Cat P3143) in 50 mM HEPES (Sigma Cat H7523) at a pH of 8. The plate was incubated at 37C for one hour. PEI was rinsed out with 500 uL of sterile water three times. Plates were stored at 4C until the day of culture. This culture was plated at a seeding density of 1.5 x 10^5 cells/well on a 48-well MEA plate, prepared as described above. Cells were administered via a 25 uL media/laminin ([…]; Sigma Cat L2020-1MG) drop directly onto the microelectrode array, as adding the cells with the laminin results in better attachment than pre-coating with laminin. After 2 hours, an additional 475 uL of cortical media was added and the cells returned to the incubator. Exposure starts at day 0 of plating and is continued over twelve days of network development until the experiment is terminated. Cells are fed with fresh medium on DIV 5 and 9, following the recordings on those days. The entire volume of media in the well is exchanged and any vehicle or compound treatment is renewed. Complete details are found in OP-NHEERL/ISTD/SBB/TJS/2015-03-r0 (available on request, email shafer.tim@epa.gov). Measurement of the electrical activity is non-invasive, and recordings can be made from the same plate over multiple different days of the culture. In cortical neurons, this allows for the measurement of extracellular action potentials over the period during which networks form in the MEA plate.
With COC(=O)Nc1nc2ccccc2[nH]1 the outcome was “inactive”.
With CNC(=O)Oc1cccc2c1OC(C)(C)C2 the outcome was “inactive” and the AC50 was 15.5 µM (active).
In the case of ClC1=C(Cl)C2(Cl)C3C(Cl)C=CC3C1(Cl)C2(Cl)Cl (stereo unspecified), the AC50 is reported as 4.18 µM (active).
In the case of CC(C)COC(=O)c1ccccc1C(=O)OCC(C)C, the AC50 is reported as 23.1 µM (active).
In the case of ClC1=C(Cl)[C@]2(Cl)[C@H]3[C@H]([C@@H]4C=C[C@H]3C4)[C@@]1(Cl)C2(Cl)Cl, the AC50 is reported as 5.76 µM (active).
With CCCCOC(=O)c1ccccc1C(=O)OCc1ccccc1 the outcome was “inactive”.
With Nc1cc(Cl)cc(C(=O)O)c1Cl the outcome was “inactive”.
In the case of CCC[CH2][Sn]([Cl])([CH2]CCC)[CH2]CCC, the AC50 is reported as 0.0758 µM (active).
In the case of CCNS(=O)(=O)C(F)(F)C(F)(F)C(F)(F)C(F)(F)C(F)(F)C(F)(F)C(F)(F)C(F)(F)F, the AC50 is reported as 15 µM (active) and 3.54 µM (active).
With Clc1ccc(C(c2ccc(Cl)cc2)C(Cl)Cl)cc1 the AC50 was 4.86 µM (active).
With [Cl-].[Cl-].[Hg+2] the AC50 was 0.882 µM (active).
With CC(C)(O)c1cnn2c(-c3ccc(F)c(-c4c(F)cccc4C#N)c3)cnc2n1 the AC50 was 10 µM (active).
In the case of Clc1ccc(C(c2ccc(Cl)cc2)C(Cl)(Cl)Cl)cc1, the AC50 is reported as 3.45 µM (active) and 6.66 µM (active).
For CN(C)[C@@H]1C(=O)C(C(N)=O)=C(O)[C@@]2(O)C(=O)C3=C(O)c4c(O)cccc4[C@@](C)(O)[C@H]3C[C@@H]12, the outcome was “inactive”.
For C1=Cc2cccc3cccc1c23, the outcome was “inactive”.
For COP(=S)(OC)SCN1C(=O)c2ccccc2C1=O, the AC50 was 32.8 µM (active) and 51.5 µM (active).
For OCCOCCO, the outcome was “inactive”.
For O=P(OCCCl)(OCCCl)OCCCl, the outcome was “inactive”.
For CC(C)(C)C(O)(CCc1ccc(Cl)cc1)Cn1cncn1 (stereo unspecified), the AC50 was 15 µM (active).
In the case of [O-][Cl+]O, the outcome is reported as “inactive”.
